Bioassay records from PubChem.
PINK1 expr mod: A Quantitative High throughput Screen to Identify Chemical Modulators of PINK1 Expression; 410,000 compounds, 0.2% hits; PINK1 immunofluorescence, high-content cytometry, 24 h; Potency, µM (titrated, usually from 76.6 µM), for the others: top-dose activation (PINK1 increase), most hits filed as activators; active = well fitted activation curve with a large enough effect; inconclusive = small, poorly fitted or top-dose-only effect; cell line not stated here; note: % of control where 0% means no effect; nearly all actives have a fitted effect of over 65% in size
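Measures PINK1 amount and localization on or inside mitochondria by immunofluorescence. Stable cells get compounds at 5 concentrations for 24 hours before fixation and staining; CCCP controls included.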
PTAP TSG101 blk: qHTS Assay for Iinhibitors of HIV-1 Budding by Blocking the Interaction of PTAP/TSG101 | Fluorescence polarization, FITC-PTAP peptide / Tsg101 binding | Potency, µM (titrated, usually from 115 µM), for the others: at the top dose activity change, negative = inhibition, hits mostly inhibitors | 340,000 tested, under 10 active; active = well fitted inhibition curve with a large enough effect in the main read-out, with a control signal flat, not every such curve was filed as active; inconclusive = small, poorly fitted or top-dose-only effect, or effect the other way, or a change in a side signal; inactive = no such curve, though single readings can be large or run the other way; note: % of control where 0% means no effect
Target sequence (Q99816 whole entry, looked up): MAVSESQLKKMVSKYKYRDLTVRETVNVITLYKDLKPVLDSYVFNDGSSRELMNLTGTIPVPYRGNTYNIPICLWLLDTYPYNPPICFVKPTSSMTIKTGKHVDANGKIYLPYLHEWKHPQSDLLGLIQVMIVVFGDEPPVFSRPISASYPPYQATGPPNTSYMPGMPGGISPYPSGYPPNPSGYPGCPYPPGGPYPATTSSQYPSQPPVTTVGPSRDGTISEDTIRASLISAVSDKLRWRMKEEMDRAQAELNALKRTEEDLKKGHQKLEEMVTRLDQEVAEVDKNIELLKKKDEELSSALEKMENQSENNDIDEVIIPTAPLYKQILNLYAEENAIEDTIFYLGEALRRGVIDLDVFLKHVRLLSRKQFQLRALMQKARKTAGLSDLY
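Tsg101 binding domain (10 uM final) was mixed with compound and a FITC-labeled PTAP peptide (50 nM final) in HEPES pH 7.5 buffer with NaCl, Tween 20, EDTA and TCEP; fluorescence polarization was read after 20 min at r.t.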
MCF10A rereplic: A quantitative high throughput screen for small molecules that induce DNA re-replication in MCF 10a normal breast cells. Potency, µM (titrated, usually from 46.1 µM), without a hit: at the top dose activity, positive = re-replication, usual class: activators. 350,000 compounds, 2.9% hits. MCF 10A DNA re-replication, Hoechst nuclear intensity, 48 h. AID 624296, 2012; note: % of control where 0% means no effect; nearly all actives have a fitted effect of over 50% in size
SW480 rerep: A quantitative high throughput screen for small molecules that induce DNA re-replication in SW480 colon adenocarcinoma cells | SW480 DNA re-replication, Hoechst DNA content imaging, 48 h | Potency, µM (top dose mostly 46.1 µM), for inactives: at the top dose re-replication activation, actives largely listed as activators | 340,000 compounds, 1.8% hits | AID 624297, 2012; note: % of control where 0% means no effect; nearly all actives have a fitted effect of over 55% in size
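250 cells/well; 23 nL cpd via pin tool; 48 hr, 37 C, 5% CO2; Hoechst 40 min; imager read of total nuclear intensity, ex 405/em 500-530 nm.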
KB-V1 cytotox: qHTS assay for MDR1-selective chemotherapeutics: Primary screen using the drug-selected MDR subline cells KB-V1; KB-V1 MDR cells viability, CellTiter-Glo, 72 h; 400,000 compounds, 3.4% hits; Potency, µM (titrated, usually from 46.1 µM), hits mostly cytotoxic; AID 1347076, 2019; note: % is set by controls: 0 for no effect and ±100 for the full control effect; nearly all actives have a fitted effect of over 60% in size
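Following 72 h at 37 degrees C with compound, KB-V1 cell viability was read by CellTiter-Glo luminescence, medium being phenol-red-free DMEM plus 10% FBS; concentration-response parameters came from normalized, curve-fitted qHTS data.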
KB-3-1 tox: qHTS assay for MDR1-selective chemotherapeutics: Primary screen using the parental adenocarcinoma cell KB-3-1; KB-3-1 viability, CellTiter-Glo ATP luminescence, 72 h; Potency, µM (titrated, usually from 46.1 µM), actives largely listed as cytotoxic; 400,000 compounds, 1.4% hits; note: % is set by controls: 0 for no effect and ±100 for the full control effect; nearly all actives have a fitted effect of over 60% in size
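Using CellTiter-Glo luminescence, growth of non-resistant KB-3-1 adenocarcinoma cells is assessed 72 h after pin-tool compound addition at 37 °C. Normalized responses across the concentration series yield fitted curves.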
* = called active by the depositor; [ ] = another dose, or the depositor's remark. A selection: hits, their analogues and other compounds. The true share with any hit is near 6.8%. Unless noted, calls come from the whole dose curve; as a rule, active = well fitted curve in the direction sought with a large enough effect; inconclusive = small, poorly fitted or top-dose-only effect, or another doubt; inactive = no such curve, though single readings can be large; an effect the other way counts as inactive or inconclusive. Potency is the fitted concentration of half-maximal effect.

Results for COc1ccc(NC(=O)C(NC(=O)c2ccccc2)C(C)C)cc1 (stereo not drawn) ?
PINK1 expr mod: 8%[38.3 µM]; PTAP TSG101 blk: 2%; MCF10A rereplic: 6%; SW480 rerep: 0%; KB-V1 cytotox: 21µM*; KB-3-1 tox: inactive

Results for CCCCOc1ccc(C(=O)Nc2cccc(C)n2)cc1 ?
PINK1 expr mod: 7%; PTAP TSG101 blk: -4%; MCF10A rereplic: inconclusive; SW480 rerep: -5%; KB-V1 cytotox: 16µM*; KB-3-1 tox: inconclusive

Results for CC(=O)c1ccc(NC(=S)N2c3ccccc3CC2C)cc1 (stereo not drawn) ?
PINK1 expr mod: -1%; PTAP TSG101 blk: -10%; MCF10A rereplic: -1%; SW480 rerep: -16%; KB-V1 cytotox: inconclusive; KB-3-1 tox: inactive

Results for Cc1ccc(NC(=O)c2cc(CN3CCOCC3)on2)cc1Cl ?
PINK1 expr mod: -2%; KB-V1 cytotox: inactive; KB-3-1 tox: inactive

How did Cc1cc(NS(=O)(=O)c2ccc(NC(=S)NC(=O)c3ccc(C(C)(C)C)cc3)cc2)no1 do in these assays?
PINK1 expr mod: 0%; PTAP TSG101 blk: 0%; MCF10A rereplic: 23%; SW480 rerep: -10%; KB-V1 cytotox: 23µM*; KB-3-1 tox: inactive

How did O=C(c1cccc(F)c1F)N1CCOc2ccc(CN3CCN(Cc4ccccn4)CC3)cc2C1 do in these assays?
PINK1 expr mod: 0%

How did Nc1c(C(=O)Nc2nccs2)sc2nc(-c3cccs3)cc(C(F)(F)F)c12 do in these assays?
PINK1 expr mod: inconclusive; PTAP TSG101 blk: 5%; MCF10A rereplic: inconclusive; SW480 rerep: inconclusive; KB-V1 cytotox: inactive; KB-3-1 tox: inactive

How did COc1ccccc1/C=C/C(=O)NC(=S)NC(C)C do in these assays?
PINK1 expr mod: 1%; PTAP TSG101 blk: -4%; MCF10A rereplic: inconclusive; SW480 rerep: 16µM*; KB-V1 cytotox: inconclusive; KB-3-1 tox: inconclusive

What do the screens show for `NC(=S)N/N=C/c1cccc(Br)c1`?
PINK1 expr mod: -1%; PTAP TSG101 blk: -3%; MCF10A rereplic: -7%; SW480 rerep: -4%; KB-V1 cytotox: 8.2µM*; KB-3-1 tox: inconclusive

What do the screens show for `CCCN1CC=C2C(C#N)=C(N)C(C#N)(C#N)C(c3cccc(OC)c3OC)C2C1` (stereo not drawn)?
PINK1 expr mod: 10µM*; PTAP TSG101 blk: -26%; MCF10A rereplic: 13%; SW480 rerep: -3%; KB-V1 cytotox: inconclusive; KB-3-1 tox: inactive

How did COCCNC(=S)N1CCN(c2nc(-c3ccccc3)cs2)CC1 do in these assays?
PINK1 expr mod: 0%; PTAP TSG101 blk: -2%; MCF10A rereplic: 1%; SW480 rerep: -10%; KB-V1 cytotox: inactive; KB-3-1 tox: inactive

Results for Cc1nnc(SCC(=O)N2CCc3ccccc3C2)n1-c1ccccc1 ?
PINK1 expr mod: 1%; PTAP TSG101 blk: 0%; MCF10A rereplic: -5%; SW480 rerep: 1%; KB-V1 cytotox: inactive; KB-3-1 tox: inactive

Results for CC1CN(Cc2cccn2-c2ncccn2)Cc2cc(Cl)ccc2O1 (stereo not drawn) ?
PINK1 expr mod: 1%

What do the screens show for `COc1ccc2nc(N3C(=O)/C(=C/c4ccc(Cl)cc4)NC3=S)sc2c1`?
PINK1 expr mod: 22µM*; PTAP TSG101 blk: 5%; MCF10A rereplic: 9%; SW480 rerep: 0%; KB-V1 cytotox: inconclusive; KB-3-1 tox: inconclusive
